The source of these data is ChEMBL document CHEMBL1961873, “Compounds: GSK PKIS; Assays: Nanosyn kinase panel” (2012).

SMILES strings stand for the structures. Where “and” joins values, the source holds several entries; their conditions need not be identical. Equal values may be shown once.

Experiment [1] has as its target Tyrosine-protein kinase Fer (Homo sapiens) (UniProt P16591). The settings on record: at 1 µM.
Experiment [2] deals with Tyrosine-protein kinase Fes/Fps (Homo sapiens) (UniProt P07332). The settings on record: at 0.1 µM.
Sequence of Tyrosine-protein kinase Fes/Fps (Homo sapiens) (P07332 whole entry): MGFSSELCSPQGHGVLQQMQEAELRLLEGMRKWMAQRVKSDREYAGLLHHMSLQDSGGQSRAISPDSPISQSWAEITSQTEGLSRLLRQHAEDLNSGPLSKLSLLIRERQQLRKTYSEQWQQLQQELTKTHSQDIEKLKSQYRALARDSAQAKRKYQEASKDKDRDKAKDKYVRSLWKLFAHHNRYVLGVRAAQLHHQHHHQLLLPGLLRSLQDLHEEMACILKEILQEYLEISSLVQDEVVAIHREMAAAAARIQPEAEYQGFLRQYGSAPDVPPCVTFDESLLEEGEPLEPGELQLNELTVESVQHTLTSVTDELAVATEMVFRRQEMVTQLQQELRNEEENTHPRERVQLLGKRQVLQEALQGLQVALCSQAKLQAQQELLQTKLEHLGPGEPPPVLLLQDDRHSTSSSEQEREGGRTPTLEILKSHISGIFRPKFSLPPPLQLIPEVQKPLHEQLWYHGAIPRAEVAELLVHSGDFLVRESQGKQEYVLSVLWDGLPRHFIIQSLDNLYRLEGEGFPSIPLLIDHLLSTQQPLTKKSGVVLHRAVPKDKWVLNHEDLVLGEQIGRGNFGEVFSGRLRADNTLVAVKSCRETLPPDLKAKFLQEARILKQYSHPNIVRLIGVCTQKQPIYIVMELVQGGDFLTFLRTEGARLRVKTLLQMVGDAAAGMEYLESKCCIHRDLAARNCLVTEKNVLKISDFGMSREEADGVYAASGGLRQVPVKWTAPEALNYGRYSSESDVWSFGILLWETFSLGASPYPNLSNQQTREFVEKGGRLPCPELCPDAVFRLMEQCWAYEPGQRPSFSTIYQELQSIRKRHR
For experiment [3] the target is unchanged. The settings on record: at 1 µM.
Experiment [4] concerns the target Fibroblast growth factor receptor 1 (Homo sapiens) (UniProt P11362). The settings on record: at 0.1 µM.
The target is the same in experiment [5]. The settings on record: at 1 µM.
The target of experiment [6] is Fibroblast growth factor receptor 2 (Homo sapiens) (UniProt P21802). The settings on record: at 0.1 µM.
Sequence of Fibroblast growth factor receptor 2 (Homo sapiens) (P21802 22-821 limits assumed): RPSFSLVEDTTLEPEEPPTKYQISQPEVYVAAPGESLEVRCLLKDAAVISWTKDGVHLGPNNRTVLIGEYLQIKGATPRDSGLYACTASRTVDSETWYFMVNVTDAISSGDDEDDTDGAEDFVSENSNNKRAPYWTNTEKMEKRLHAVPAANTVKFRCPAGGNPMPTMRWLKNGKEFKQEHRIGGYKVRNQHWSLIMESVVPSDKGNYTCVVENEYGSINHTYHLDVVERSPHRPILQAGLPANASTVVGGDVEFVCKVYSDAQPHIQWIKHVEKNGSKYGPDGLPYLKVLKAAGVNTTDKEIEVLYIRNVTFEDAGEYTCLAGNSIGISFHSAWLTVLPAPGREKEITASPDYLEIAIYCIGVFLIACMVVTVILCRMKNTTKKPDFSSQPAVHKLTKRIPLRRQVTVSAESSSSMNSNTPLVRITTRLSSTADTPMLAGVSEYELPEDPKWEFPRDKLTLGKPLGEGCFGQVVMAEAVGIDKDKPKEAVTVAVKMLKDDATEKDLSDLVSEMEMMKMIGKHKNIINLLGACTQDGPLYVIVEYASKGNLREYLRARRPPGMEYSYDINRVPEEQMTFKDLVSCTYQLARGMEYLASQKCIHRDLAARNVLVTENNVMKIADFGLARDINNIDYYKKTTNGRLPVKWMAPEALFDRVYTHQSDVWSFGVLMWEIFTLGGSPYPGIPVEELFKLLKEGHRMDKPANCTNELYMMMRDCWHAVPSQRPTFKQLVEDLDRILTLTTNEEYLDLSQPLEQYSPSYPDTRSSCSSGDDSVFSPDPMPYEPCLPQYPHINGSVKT
Experiment [7] shares this target. The settings on record: at 1 µM.
For experiment [8], the target named is Fibroblast growth factor receptor 3 (Homo sapiens) (UniProt P22607). The settings on record: at 0.1 µM.
Sequence of Fibroblast growth factor receptor 3 (Homo sapiens) (P22607 23-806 limits assumed): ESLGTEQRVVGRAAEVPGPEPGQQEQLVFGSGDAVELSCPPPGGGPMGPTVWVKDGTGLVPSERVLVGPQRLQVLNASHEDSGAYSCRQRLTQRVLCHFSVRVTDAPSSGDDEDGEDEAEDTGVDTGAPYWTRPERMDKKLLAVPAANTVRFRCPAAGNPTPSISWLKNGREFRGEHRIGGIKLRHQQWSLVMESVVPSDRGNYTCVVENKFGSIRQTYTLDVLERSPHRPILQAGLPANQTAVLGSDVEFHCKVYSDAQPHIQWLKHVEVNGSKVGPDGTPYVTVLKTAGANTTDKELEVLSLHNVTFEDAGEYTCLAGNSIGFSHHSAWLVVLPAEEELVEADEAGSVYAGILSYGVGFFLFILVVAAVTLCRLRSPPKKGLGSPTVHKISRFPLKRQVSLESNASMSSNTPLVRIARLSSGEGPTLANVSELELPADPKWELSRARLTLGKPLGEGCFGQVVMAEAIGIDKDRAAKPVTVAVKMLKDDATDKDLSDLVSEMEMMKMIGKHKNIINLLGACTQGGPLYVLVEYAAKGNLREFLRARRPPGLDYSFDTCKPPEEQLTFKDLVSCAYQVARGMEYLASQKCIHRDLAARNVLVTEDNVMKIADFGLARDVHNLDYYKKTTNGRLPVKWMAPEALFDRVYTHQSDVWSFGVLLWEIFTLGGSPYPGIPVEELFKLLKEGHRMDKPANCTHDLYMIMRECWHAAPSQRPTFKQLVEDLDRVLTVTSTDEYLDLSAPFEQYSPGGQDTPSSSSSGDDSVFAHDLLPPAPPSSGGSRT
Experiment [9] has the same target. The settings on record: at 1 µM.
Experiment [10] has as its target Fibroblast growth factor receptor 4 (Homo sapiens) (UniProt P22455). The settings on record: at 0.1 µM.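 Further: values are mean percent inhibition of FGFR4.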

Sequence of Fibroblast growth factor receptor 4 (Homo sapiens) (P22455 22-802 limits assumed): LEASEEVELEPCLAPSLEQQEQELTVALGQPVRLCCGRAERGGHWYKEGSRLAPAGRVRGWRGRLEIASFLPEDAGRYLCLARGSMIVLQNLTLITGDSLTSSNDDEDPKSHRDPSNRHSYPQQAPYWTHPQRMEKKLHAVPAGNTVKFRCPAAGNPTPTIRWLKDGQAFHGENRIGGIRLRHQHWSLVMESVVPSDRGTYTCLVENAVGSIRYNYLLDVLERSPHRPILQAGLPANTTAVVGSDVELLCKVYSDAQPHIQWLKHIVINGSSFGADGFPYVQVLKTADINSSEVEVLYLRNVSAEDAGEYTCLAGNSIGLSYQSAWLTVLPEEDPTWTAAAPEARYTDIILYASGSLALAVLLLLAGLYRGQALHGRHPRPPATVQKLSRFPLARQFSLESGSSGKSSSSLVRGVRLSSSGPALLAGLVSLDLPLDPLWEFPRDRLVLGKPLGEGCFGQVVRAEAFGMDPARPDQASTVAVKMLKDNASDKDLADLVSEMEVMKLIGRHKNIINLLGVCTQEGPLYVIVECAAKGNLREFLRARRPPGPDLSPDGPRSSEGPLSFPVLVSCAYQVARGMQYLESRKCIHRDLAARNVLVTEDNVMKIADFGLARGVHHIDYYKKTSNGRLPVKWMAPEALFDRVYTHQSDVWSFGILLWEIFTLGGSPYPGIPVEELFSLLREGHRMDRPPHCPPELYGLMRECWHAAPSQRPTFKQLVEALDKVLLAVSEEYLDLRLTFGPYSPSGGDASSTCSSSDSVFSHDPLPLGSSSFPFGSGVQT
Sequence of Fibroblast growth factor receptor 1 (Homo sapiens) (P11362 22-822 limits assumed): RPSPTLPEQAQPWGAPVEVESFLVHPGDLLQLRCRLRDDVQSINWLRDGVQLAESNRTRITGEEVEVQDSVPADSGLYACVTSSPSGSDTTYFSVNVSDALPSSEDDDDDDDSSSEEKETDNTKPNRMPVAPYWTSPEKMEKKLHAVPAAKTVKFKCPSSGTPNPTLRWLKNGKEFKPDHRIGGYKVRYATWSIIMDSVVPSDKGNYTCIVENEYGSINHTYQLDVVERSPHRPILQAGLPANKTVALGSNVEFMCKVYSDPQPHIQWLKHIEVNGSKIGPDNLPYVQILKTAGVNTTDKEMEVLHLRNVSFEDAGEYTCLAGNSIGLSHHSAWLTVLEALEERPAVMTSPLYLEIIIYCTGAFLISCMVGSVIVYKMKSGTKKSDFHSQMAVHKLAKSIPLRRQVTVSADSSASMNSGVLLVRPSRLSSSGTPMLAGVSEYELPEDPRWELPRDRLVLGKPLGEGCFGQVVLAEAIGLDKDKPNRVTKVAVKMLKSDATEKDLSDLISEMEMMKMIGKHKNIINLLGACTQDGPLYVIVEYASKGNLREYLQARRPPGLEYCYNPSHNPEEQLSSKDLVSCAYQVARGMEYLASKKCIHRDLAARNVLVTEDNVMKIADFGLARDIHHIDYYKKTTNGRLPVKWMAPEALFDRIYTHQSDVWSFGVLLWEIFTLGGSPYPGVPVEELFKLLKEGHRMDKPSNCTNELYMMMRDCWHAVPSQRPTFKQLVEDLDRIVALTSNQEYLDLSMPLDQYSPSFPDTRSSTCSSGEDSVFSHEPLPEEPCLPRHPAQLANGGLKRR
Sequence of Tyrosine-protein kinase Fer (Homo sapiens) (P16591 whole entry, looked up): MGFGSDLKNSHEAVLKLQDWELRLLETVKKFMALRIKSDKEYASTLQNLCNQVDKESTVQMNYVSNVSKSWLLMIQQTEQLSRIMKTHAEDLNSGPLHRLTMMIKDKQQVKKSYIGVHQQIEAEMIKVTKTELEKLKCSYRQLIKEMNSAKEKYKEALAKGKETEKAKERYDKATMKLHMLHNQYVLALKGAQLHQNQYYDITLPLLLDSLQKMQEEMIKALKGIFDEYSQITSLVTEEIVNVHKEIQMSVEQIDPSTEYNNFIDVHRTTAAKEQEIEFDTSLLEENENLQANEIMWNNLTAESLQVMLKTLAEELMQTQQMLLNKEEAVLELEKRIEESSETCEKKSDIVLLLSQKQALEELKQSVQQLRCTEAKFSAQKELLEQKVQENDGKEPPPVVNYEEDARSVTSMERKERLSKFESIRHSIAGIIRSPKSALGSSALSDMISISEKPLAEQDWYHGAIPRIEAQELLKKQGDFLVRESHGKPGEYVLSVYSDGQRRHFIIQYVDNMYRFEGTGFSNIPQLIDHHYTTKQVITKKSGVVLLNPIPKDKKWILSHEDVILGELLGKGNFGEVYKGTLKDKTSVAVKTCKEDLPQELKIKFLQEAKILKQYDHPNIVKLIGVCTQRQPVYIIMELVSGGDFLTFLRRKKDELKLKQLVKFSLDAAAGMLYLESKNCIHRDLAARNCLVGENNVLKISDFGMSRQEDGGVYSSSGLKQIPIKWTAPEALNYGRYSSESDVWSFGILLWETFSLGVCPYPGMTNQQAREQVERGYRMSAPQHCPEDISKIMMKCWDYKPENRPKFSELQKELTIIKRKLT

In the case of `CCN1CCC(C(=O)Nc2n[nH]c3nnc(-c4cccc(F)c4F)cc23)CC1`, the inhibition (as a rule, the drop in the measured response relative to a control, in per cent) was 1.37% in experiment [1]; -0.22% in [2]; -1.05% in experiment [3]; -4.59% in experiment [4]; -1.81% in experiment [5]; -0.41% in [6]. In addition, the inhibition in [7] is -2.18%; in experiment [8] it was -0.59%; in experiment [9] it was 2.01%; in experiment [10], 1.8%.
Take `Cn1c(-c2nonc2N)nc2cnccc21`: the inhibition in [1] was 6.7%; in experiment [2], 2.6%; in [3], 3.53%; in experiment [4], 4.78%; in [5], 2.36%; in experiment [6], 2.83%. Also, the inhibition in [7] is 1.91%; in [8] it was 5.11%; in experiment [9], 1.94%; in experiment [10], -0.24%.
With `CN1CCC(C(=O)Nc2n[nH]c3nc(-c4ccc(O)cc4)c(Br)cc23)CC1`, the inhibition is 5.19% and 5.02% in experiment [1]; 2.73% and 2.03% in [2]; 2.01% and 1.81% in experiment [3]; -1.64% and 2.05% in experiment [4]; -0.75% and 5.39% in [5]; -0.3% and 14.5% in experiment [6]. Further, the inhibition was 2.81% and 5.43% in experiment [7]; 1.48% and 6.04% in experiment [8]; 1.79% and 4.41% in experiment [9]; 6.09% in experiment [10].
Take `c1cnn2ncc(-c3ccnc(NCCCN4CCOCC4)n3)c2c1`: the inhibition was determined as 1.85% in experiment [1]; 2.2% in [2]; 5.72% in [3]; 1.29% in experiment [4]; 2.22% in [5]; 1% in [6]. In addition, the inhibition was 3.87% in [7], 3.61% in experiment [8], 1.83% in experiment [9] and -0.18% in experiment [10].
Consider `Fc1cccc(COc2ccc(Nc3ncncc3C#Cc3ccccc3)cc2Cl)c1`, for which the inhibition in [1] came out at 6.06%; in experiment [2], 2.55%; in experiment [3], 3.61%; in experiment [4], 2.88%; in [5] it was 2.38%; in experiment [6], 4.03%. Also, the inhibition in [7] came to 5.85%; in [8], 4.99%; in experiment [9], 3.8%; in experiment [10], 0.25%.
On to `COc1cccc(Nc2nccc(-c3cnn4ncccc34)n2)c1`, for which the inhibition in experiment [1] was 48%; in experiment [2], 8.87%; in [3] it was 50.3%; in [4], -2.04%; in [5] it was 4.55%; in experiment [6], 1.68%. The inhibition in [7] came out at 16.6%; in experiment [8], 0.93%; in [9] it was 10.9%; in experiment [10], 1.56%.
In the case of `O=C(O[C@H]1CN[C@H](C#Cc2cc3ncnc(Nc4ccc5c(ccn5Cc5cc(F)ccc5F)c4)c3s2)C1)N1CCOCC1`, the inhibition was 5.55% in experiment [1]; 3.3% in experiment [2]; 3.52% in experiment [3]; -0.06% in experiment [4]; 2.23% in experiment [5]; 3.95% in experiment [6]. Also, the inhibition is 4.22% in experiment [7], 5.33% in experiment [8], 3.1% in [9] and -1.92% in [10].
For `NS(=O)(=O)c1ccc(N/N=C2\C(=O)Nc3cccc(CCc4ccncc4)c32)cc1`, the inhibition in [1] was 5.66%; in experiment [2], 0.64%; in experiment [3], -0.42%; in experiment [4] it was 5.09%; in experiment [5], 16.7%; in experiment [6] it was 7.6%. Besides, the inhibition in experiment [7] came out at 18.2%; in experiment [8], 6.3%; in experiment [9], 19.2%; in experiment [10], 4.76%.
As for `CN(C)CCNC(=O)Nc1ccc(N(C)c2ccnc(Nc3ccc(CS(C)(=O)=O)cc3)n2)cc1`, the inhibition was found to be 12.4% in experiment [1]; 3.36% in [2]; 6.7% in experiment [3]; 27.9% in [4]; 9.1% in [5]; 5.38% in [6]. The inhibition was determined as 8.82% in experiment [7], 6.17% in experiment [8], 5.98% in [9] and 1.63% in experiment [10].
With `COc1ccc(Nc2ncc(-c3ccccc3)o2)cc1OC`, the inhibition in experiment [1] was 4.34%; in experiment [2], 0.6%; in [3], 3.66%; in experiment [4] it was -3.4%; in experiment [5] it was 5.44%; in experiment [6], 1.29%. Also, the inhibition in [7] is 19.4%; in [8] it was 2.32%; in experiment [9], 13.2%; in experiment [10], 0.41%.
For the molecule `CNC(=O)c1sc(-n2cnc3cc(OC)c(OC)cc32)cc1OCc1ccccc1C(F)(F)F`, the inhibition was 5.74% in experiment [1]; 3.32% in [2]; 3.26% in experiment [3]; -4.6% in [4]; 7.69% in experiment [5]; 4.22% in [6]. Moreover, the inhibition is 7.4% in [7], 2.02% in experiment [8], 7.23% in experiment [9] and 0.59% in experiment [10].
Consider `COc1ccc2ncn(-c3cc(O[C@H](C)c4ccccc4C(F)(F)F)c(C(N)=O)s3)c2c1`, for which the inhibition in experiment [1] is 3.58%; in experiment [2], -0.21%; in experiment [3], 0.25%; in experiment [4] it was 1.11%; in [5] it was -0.51%; in experiment [6], -2.58%. For the same molecule, the inhibition was 5.48% in experiment [7], 0.12% in [8], 3.58% in experiment [9] and 0.21% in experiment [10].
For `N#Cc1ccc2c(-c3ccnc(NC4CC4)n3)c(-c3ccc(F)cc3)nn2c1`, the inhibition in [1] is -0.62%; in experiment [2] it was 1.05%; in experiment [3] it was 1.43%; in [4], -2.46%; in experiment [5], 1.96%; in [6], 1.16%. Also, the inhibition stood at 2.21% in [7], 1.76% in experiment [8], 1.06% in experiment [9] and 1.18% in experiment [10].
On to `N#Cc1cccc(Nc2ncc(-c3ccccc3)o2)c1`, for which the inhibition is 5.33% in [1]; 0.93% in experiment [2]; 1.79% in experiment [3]; -4.35% in experiment [4]; 2.95% in experiment [5]; 2.66% in experiment [6]. Besides, the inhibition in experiment [7] was 7.1%; in experiment [8], 2.72%; in [9], 4.48%; in experiment [10] it was -2.65%.
Consider `CCS(=O)(=O)c1ccc(OC)c(Nc2ncc(-c3cccc(C(C)=O)c3)o2)c1`, for which the inhibition is 3.06% in experiment [1]; 1.69% in experiment [2]; 2.72% in [3]; 4.89% in [4]; 12.9% in [5]; 17.2% in experiment [6]. Besides, the inhibition in [7] was 52.6%; in [8], 20%; in [9] it was 60%; in experiment [10], 1.41%.
For `OCCCNc1nccc(-c2c(-c3ccc(F)cc3)nn3cc(C(F)(F)F)ccc23)n1`, the inhibition in experiment [1] worked out at 2.56%; in [2], 1.95%; in experiment [3], 2.62%; in experiment [4] it was 6%; in [5], 6.47%; in experiment [6], 0.64%. Besides, the inhibition in experiment [7] turned out to be 3.29%; in experiment [8], 2.01%; in experiment [9] it was 1.53%; in experiment [10], 1.17%.
